Assay outcomes deposited in PubChem by The Scripps Research Institute Molecular Screening Center.
TEAD-YAP inh = TEAD-YAP interaction inhibition; HEK-TIYL cells, TEAD-Gal4/YAP UAS-luciferase luminescence; inhibition, % at 9.12 µM; hit rate 1.4% among 640,000; in the data active means inhibition above about 32%;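 further: 0% = median of test compound wells and 100% = reference inhibitor wells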
FBW7 act = human FBW7 E3 ligase activation, primary screen. AID 1259310. hit rate 0.13% among 650,000. AlphaScreen FBW7–phospho-cyclin E peptide binding, activator screen. normalized activity (activation), % at 26.1 µM. Q969H0; in the data active means normalized activity above about 1.9%;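 further: purified mutant Fbw7 with reduced substrate affinity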
GPR151 ag = activates the human receptor GPR151; Q8TDV0; PathHunter beta-arrestin GPR151 cells, luminescence; activation, % at 11.2 µM; hit rate 1% among 650,000; AID 1508602; in the data active means activation above about 4.9%;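 further: 0% = median of compound wells and 100% = cells with positive control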
Target sequence (Q8TDV0 whole entry, looked up): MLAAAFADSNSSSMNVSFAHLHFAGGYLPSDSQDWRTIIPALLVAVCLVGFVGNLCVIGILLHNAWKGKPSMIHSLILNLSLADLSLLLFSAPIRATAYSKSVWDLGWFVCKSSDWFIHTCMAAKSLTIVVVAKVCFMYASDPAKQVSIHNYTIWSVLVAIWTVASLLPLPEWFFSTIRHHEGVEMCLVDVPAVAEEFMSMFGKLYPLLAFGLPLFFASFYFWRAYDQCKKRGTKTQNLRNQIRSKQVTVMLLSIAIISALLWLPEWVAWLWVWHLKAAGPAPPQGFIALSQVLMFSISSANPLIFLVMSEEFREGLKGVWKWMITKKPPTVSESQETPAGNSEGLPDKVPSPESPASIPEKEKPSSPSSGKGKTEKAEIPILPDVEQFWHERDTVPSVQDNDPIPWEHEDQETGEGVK
MITF inh = inhibitors of human MITF. hit rate 0.91% among 650,000. AlphaScreen MITF homodimerization, bead proximity signal. inhibition, % at 2.6 µM; in the data active means inhibition above about 50%;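 further: 0% = vehicle wells with protein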
Numbers without * were called inactive. This is a sample that favours compounds with a hit; in the whole collection about 3.5% have one here.

SMILES	TEAD-YAP inh	FBW7 act	GPR151 ag	MITF inh
CCOC(=O)c1c(NC(=O)CSc2nnc(CNC(=O)c3ccc([N+](=O)[O-])cc3)n2C2CCCCC2)sc2c1CCC2	2	0	0	1
O=c1cc2oc3cc(O)c(O)cc3c(-c3cccc(Cl)c3Cl)c-2cc1O	11	0	-1	102*
O=C(Cn1nnc(-c2ccccc2)n1)N/N=C/c1ccc(O)c(O)c1O	8	-1	1	66*
COc1ccc(C(=O)CSc2nc3sc4c(c3c(=O)n2-c2ccccc2)CCC4)cc1OC	14	0	1	-2
O=C(c1cc2c(ccc3ccccc32)oc1=O)N1CCOCC1	-29	0	0	-6
N#Cc1c(C(F)(F)F)cc(-c2cccs2)nc1SCC(=O)O	9	0	0	6
COc1ccc(CNc2nc(Nc3ccc(N4CCOCC4)cc3)nc3nc[nH]c23)cc1	-16	0	1	1
Fc1ccccc1OCCCn1cnc2ccccc21	-18	0	0	5
Nc1nonc1-c1noc(-c2ccccc2F)n1	-41	0	-2	3
CCOc1ccc2ccccc2c1/C=C1/SC(=O)N(CC(=O)OC)C1=O	42*	0	-1	12
Cc1ccc(-c2csc(NC(=O)c3ccccc3NS(=O)(=O)c3ccc(C)cc3)n2)cc1	23	0	1	8
O=[N+]([O-])c1ccc(C2NN=C(Cc3ccccc3)S2)cc1 (stereo not given)	-43	0	-1	-7
COC(=O)c1ccc(Nc2cc(C)nc3c(C)cc(C)cc23)cc1	49*	0	0	-7
CNC(=O)c1ccccc1Nc1cc(Nc2ccc3c(c2)CC(=O)N3C)ncc1C(F)(F)F	65*	0	-2	-3
O=C(Nc1ccccc1C(=O)N/N=C/c1ccncc1)c1ccccc1	41*	0	-2	-3
COc1ccc(S(=O)(=O)Nc2cc(F)ccc2C)cc1	52*	0	-1	5
CC(Sc1nncs1)C(=O)NC1CCCc2ccccc21 (stereo not given)	-1	0	1	-8
O=S1(=O)c2cccc3cccc(c23)N1Cc1cccc(Cl)c1	-16	2.1*	1	8
COc1ccc(NC(=O)c2ccccc2NS(=O)(=O)c2ccccc2)cc1	-12	0	0	0
COc1ccccc1C(=O)NCCn1cc(SCC(=O)Nc2ccc(Br)cc2)c2ccccc21	5	2.0*	0	8
N/C(=N\OC(=O)c1ccccc1Br)c1ccccn1	66*	0	-7	15
CC(C)n1cnc2c(Nc3ccc(N4CCOCC4)cc3)nc(Nc3ccccn3)nc21	33*	0	1	-2
COc1ccccc1-c1ccc(=O)n(CC(=O)Nc2ccc(C(=O)N3CCCC3)cc2)n1	-3	4.1*	-1	4
Cn1c(=Nc2cccc(O)c2)sc2ccccc21	-37	-1	1	-5
N#Cc1ccccc1NC(=O)CSc1n[nH]c(N)n1	9	0	2	6
SMILES	TEAD-YAP inh	FBW7 act	GPR151 ag	MITF inh
O=C(Nc1ccc2c(c1)CN(C(=O)C1CCOCC1)CC2)c1ccccc1Cl	34*	0	1	-2
Cc1ccc(Nc2nc(CSc3nnnn3-c3ccccc3)cs2)cc1	-2	0	1	12
CCc1ccc(OCCCNS(=O)(=O)c2ccc(C3CNC(=O)C3)cc2)cc1 (stereo not given)	25	0	0	8
Cc1ccccc1-c1nc(CSCC(=O)N2CCOCC2)c(C)o1	12	0	1	-3
O=C(NC(Cc1c[nH]c2ccccc12)C(=O)Nc1ccccc1)Oc1ccccc1 (stereo not given)	10	0	1	6
CC(C)(C)NC(=O)C(=O)N/N=C/c1ccccc1O	-44	-2	0	53*
c1ccc(CC2CCN(c3ncnc4sccc34)CC2)cc1	34*	0	3	1
COc1cc(/C=C(\C#N)c2nc3ccccc3[nH]2)c(Br)cc1O	41*	1	-2	21
c1cc(-n2cnc3c(NC4CC4)nc(N4CCN(Cc5ccc6c(c5)OCO6)CC4)nc32)cs1	37*	0	0	-2
O=Cc1ccc(OCC(=O)Nc2ccc(F)cc2)c(Br)c1	-9	0	-1	6
COc1cc(OC)cc(C(=O)c2ccc(C(=O)Nc3cc(C(C)C)c(O)cc3C)cc2)c1	47*	0	0	-1
Cc1ccc2c(c1)c(=O)c1ccccc1n2CC(=O)Nc1ccc(Br)cn1	0	0	1	1
Cc1ccc(OCC(=O)c2cc(C)n(-c3ccccc3)c2C)c([N+](=O)[O-])n1	50*	0	0	1
O=C(NCc1cccs1)C1CCCN(C(=O)NC2CC2)C1 (stereo not given)	-2	0	0	2
CN1CCC(NCc2ccccc2C(F)(F)F)CC1	4	0	0	-5
N#CC1=C(SCC(=O)Nc2ccccc2)NC(=O)CC1c1ccccc1 (stereo not given)	32*	0	-1	-14
COc1ccccc1CNC(=O)CS(=O)Cc1nc(-c2ccccc2C)oc1C (stereo not given)	-4	2.6*	-1	26
CCOc1ccc(C2c3[nH]c4ccccc4c3CCN2C(=O)C[n+]2cc(=O)o[nH]2)cc1 (stereo not given)	5	0	1	8
Cc1cc(C)cc(NS(=O)(=O)c2ccc3c4c2CC(=O)N4CC(C)S3)c1 (stereo not given)	34*	0	0	2
Clc1ccc(Nc2nc(NCc3ccco3)c3ccccc3n2)cc1	0	0	1	-3
CCOC(=O)c1c(C)[nH]c(NC(=O)Nc2ccc(F)cc2)c1C	2	0	0	-4
N#CCC(=O)N/N=C/c1ccc(N2CCOCC2)o1	0	0	-1	54*
CCOc1ccccc1CN1CCC(C(=O)NCc2ccc(C)cc2)CC1	5	0	0	21
Cc1ccccc1-c1ccc(N2CCN(S(C)(=O)=O)CC2)nn1	45*	0	-9	-10
Cn1c(C2COc3ccccc3O2)nc2ccc(-c3ncnc4[nH]ccc34)cc21 (stereo not given)	4	2.8*	1	7
SMILES	TEAD-YAP inh	FBW7 act	GPR151 ag	MITF inh
CCOC(=O)c1cccc(NC(=O)/C=C/c2ccccc2[N+](=O)[O-])c1	33*	0	1	6
COc1ccc(-c2nnc(SCC(=O)NCc3cccs3)nc2-c2ccc(OC)c(OC)c2)cc1OC	56*	0	3	3
CCOC(=O)c1sc(N2C(=O)C(=O)/C(=C(/O)c3ccc(F)cc3)C2c2cccc(Cl)c2)nc1C (stereo not given)	-5	0	0	2
Cc1cc(C(=O)N/N=C\c2ccccc2O)n[nH]1	-43	-2	0	30
O=C(O)c1cccc(-c2cnn3c(NCc4cccs4)ccnc23)c1	94*	0	2	8
CCCCCNc1sc(Cl)c([N+](=O)[O-])c1[N+](=O)[O-]	65*	0	-1	13
COc1cc(C2CC(=O)NC3=C2C(=O)CC(c2ccc(F)cc2)C3)cc([N+](=O)[O-])c1O (stereo not given)	4	0	1	10
Cc1c(NS(=O)(=O)c2ccc([N+](=O)[O-])cc2)c(=O)n(-c2ccccc2)n1C	-4	2.0*	0	13
CCN1CCN(CC(=O)c2cc(C)n(-c3cccc(C(F)(F)F)c3)c2C)CC1	0	0	-1	63*
C=CCc1cccc(/C=N/NC(=O)c2cccnc2)c1O	14	-1	1	11
COc1ccc(-c2nc(NCCN(C(C)C)C(C)C)c3ncn(-c4ccsc4)c3n2)cn1	35*	0	-1	13
COc1cc(Nc2nccn3c(-c4ccc(F)cc4)cnc23)cc(OC)c1OC	51*	0	0	3
